Our source for the Potency values is PubChem BioAssay (Tox21).

A number with no mark means an inactive call. Inconclusive results are not listed. Active and inactive are the calls of the source. Calls come from the whole dose curve; as a rule, active = well fitted curve in the direction sought with a large enough effect in the repeat runs; inconclusive = weak or mixed curves; inactive = no such curve, though single readings can be large; an effect the other way counts as inactive or inconclusive.

Assay [1] in a line: qHTS RealTime-Glo MT Cell Viability Assay in HEK293 cells - 40 hour (AID 1224874). Note: potency is the fitted concentration of half-maximal effect; nearly all actives have a fitted effect of over 50% in size. As to conditions: RealTime-Glo luminescence; max response: stronger effect = lower value. The gist of the method:
(§1)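 HEK293 cells mixed with RealTime-Glo reagents (NanoLuc plus cell-permeant prosubstrate) at 600 cells/well, preincubated 5 h at 37 C/5% CO2, then given 23 nL compound in DMSO. Nonlytic luminescence from viable cells was read at 0, 8, 16, 24, 32 and 40 h.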
(qHTS replaces the single test concentration by a dilution series.)

Assay [2] in a line: A CellTox Green Cytotoxicity Assay to monitor cytotoxicity in HEK293 cells - 24 hour (AID 1224875). Note: series mostly up to about 77 µM; nearly all actives have a fitted effect of over 45% in size. The gist of the method: (§2)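 HEK293 cells premixed with CellTox Green dye were seeded at 600 cells/well and left 5 h at 37 C/5% CO2 before pin transfer of 23 nL compound in DMSO. Fluorescence from dye bound to dead-cell DNA was read during 40 h treatment.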
The nature of assay [3]: A CellTox Green Cytotoxicity Assay to monitor cytotoxicity in HepG2 cells - 16 hour (AID 1224876). Note: nearly all actives have a fitted effect of over 45% in size. Note: potency is the fitted concentration of half-maximal effect. The essentials: (§3)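 HepG2 cells were seeded together with the CellTox Green dye at 600 cells/well, left 5 h at 37 C/5% CO2, then given compounds in DMSO. Fluorescence from dye bound to dead-cell DNA was read repeatedly over 40 h of treatment at 37 C.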
A short description of assay [4]: qHTS RealTime-Glo MT Cell Viability Assay in HepG2 cells - 32 hour (AID 1224877). Note: nearly all actives have a fitted effect of over 55% in size. Note: potency is the fitted concentration of half-maximal effect. The gist of the method:
(§4)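 HepG2 cells were seeded at 600 cells/well together with NanoLuc luciferase and a cell-permeant prosubstrate, preincubated 5 h at 37 C/5% CO2, then pin-dosed with compounds in DMSO. Nonlytic luminescence from viable cells was read at each time point.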

Assay [5] is described as follows: A CellTox Green Cytotoxicity Assay to monitor cytotoxicity in HepG2 cells - 24 hour (AID 1224878). Note: nearly all actives have a fitted effect of over 45% in size. Note: potency is the fitted concentration of half-maximal effect. The gist of the method:
as §3

Assay [6] is described as follows: A CellTox Green Cytotoxicity Assay to monitor cytotoxicity in HepG2 cells - 40 hour (AID 1224879). Note: nearly all actives have a fitted effect of over 40% in size. Note: potency is the fitted concentration of half-maximal effect. The essentials:
as §3

Assay [7] can be described thus: qHTS RealTime-Glo MT Cell Viability Assay in HEK293 cells - 0 hour (AID 1224880). Note: nearly all actives have a fitted effect of over 45% in size. Note: potency is the fitted concentration of half-maximal effect. The gist of the method:
as §1

The nature of assay [8]: A CellTox Green Cytotoxicity Assay to monitor cytotoxicity in HepG2 cells - 0 hour (AID 1224882). Note: nearly all actives have a fitted effect of over 35% in size. The gist of the method: as §3
Assay [9] in a line: A CellTox Green Cytotoxicity Assay to monitor cytotoxicity in HepG2 cells - 32 hour (AID 1224883). Note: nearly all actives have a fitted effect of over 50% in size. Note: potency is the fitted concentration of half-maximal effect. The essentials: as §3
Assay [10] in a line: A CellTox Green Cytotoxicity Assay to monitor cytotoxicity in HEK293 cells - 8 hour (AID 1224884). Note: nearly all actives have a fitted effect of over 35% in size. The essentials: as §2
Assay [11] is described as follows: qHTS RealTime-Glo MT Cell Viability Assay in HepG2 cells - 16 hour (AID 1224885). Note: nearly all actives have a fitted effect of over 50% in size. Note: potency is the fitted concentration of half-maximal effect. The gist of the method: as §4
The nature of assay [12]: qHTS RealTime-Glo MT Cell Viability Assay in HEK293 cells - 24 hour (AID 1224886). Note: nearly all actives have a fitted effect of over 50% in size. Note: potency is the fitted concentration of half-maximal effect. The essentials: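 HEK293 cells were seeded at 600 cells/well together with NanoLuc luciferase and cell-permeant prosubstrate, preincubated 5 h at 37 C/5% CO2, then given compound in DMSO by pintool. Luminescence from viable-cell prosubstrate reduction was read repeatedly over 40 h.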
A short description of assay [13]: A CellTox Green Cytotoxicity Assay to monitor cytotoxicity in HEK293 cells - 16 hour (AID 1224888). Note: nearly all actives have a fitted effect of over 35% in size. The gist of the method: as §2
Assay [14] in a line: qHTS RealTime-Glo MT Cell Viability Assay in HepG2 cells - 0 hour (AID 1224889). Note: nearly all actives have a fitted effect of over 50% in size. Note: potency is the fitted concentration of half-maximal effect. The gist of the method:
as §4

The nature of assay [15]: A CellTox Green Cytotoxicity Assay to monitor cytotoxicity in HepG2 cells - 8 hour (AID 1224890). Note: nearly all actives have a fitted effect of over 45% in size. The essentials:
as §3

A short description of assay [16]: A CellTox Green Cytotoxicity Assay to monitor cytotoxicity in HEK293 cells - 32 hour (AID 1224881). Note: nearly all actives have a fitted effect of over 40% in size. Note: potency is the fitted concentration of half-maximal effect. The essentials:
as §2

A short description of assay [17]: qHTS RealTime-Glo MT Cell Viability Assay in HEK293 cells - 8 hour (AID 1224887). Note: nearly all actives have a fitted effect of over 50% in size. Note: potency is the fitted concentration of half-maximal effect. The essentials: as §1
A short description of assay [18]: qHTS RealTime-Glo MT Cell Viability Assay in HepG2 cells - 8 hour (AID 1224873). Note: nearly all actives have a fitted effect of over 55% in size. The gist of the method:
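HepG2 cells (600/well) mixed with RealTime-Glo MT reagent, settled 5 h at 37 C/5% CO2 before compound addition. Nonlytic NanoLuc luminescence from viable-cell prosubstrate reduction read repeatedly during 40 h treatment at 37 C.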

A short description of assay [19]: qHTS assay to identify small molecule antagonists of the estrogen receptor alpha (ER-alpha) signaling pathway using the BG1 cell line in the presence of 0.1 nM 17-beta-estradiol - cell viability counter screen (AID 1259241). Note: nearly all actives have a fitted effect of over 40% in size. Note: potency is the fitted concentration of half-maximal effect. The essentials:
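VM7Luc4E2, 4,000 cells/well, phenol red-free medium + 10% charcoal-stripped FBS; 24 hr plating; cpd + 0.1 nM E2 final, 22 hr 37C/5% CO2; CellTiter-Fluor 30 min, fluorescence.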

Turning to `CCN(CC)CCNc1ccc(CO)c2sc3ccccc3c(=O)c12`, the Potency in assay [1] is 16.9 µM (active); in assay [3], 16.9 µM (active); in assay [4] it was 23.9 µM (active); in [5], 16.9 µM (active); in assay [6] it was 13.4 µM (active); in [9], 13.4 µM (active). Further, the Potency was 23.9 µM (active) in [11] and 16.9 µM (active) in [12]. Also, the Potency entry in assay [2], in assay [7], in [8], in assay [10], in assay [13] and in [14] was “inactive” in each case. Besides, in [15], the Potency entry was “inactive”.

Regarding `CC(O)C#CC(C)O` (configuration not stated), the Potency entry in assay [7], in assay [8], in [10], in assay [17], in [13] and in assay [14] was “inactive” each time. Also, the Potency in assay [16] is 54.4 µM (active).

As to `O=S(=O)(O)CCCN1CCOCC1`, the Potency entry in [18], in assay [2], in assay [4], in [5], in assay [6] and in assay [7] was “inactive” throughout. In addition, the Potency entry in assay [16], in [8], in assay [9], in [10], in [11] and in [12] was “inactive” throughout. Also, the Potency result in assay [17], in assay [13], in assay [14], in assay [15] and in [19] was “inactive” each time.

For `NC(=O)c1nc(-c2cccc(-c3cc(F)ccc3OCC(F)(F)C(F)(F)F)c2)n[nH]1`, the Potency result in [18], in assay [2], in assay [4], in assay [7], in assay [8] and in [10] was “inactive” in each case. Moreover, the Potency result in [11], in assay [17] and in assay [14] was “inactive” each time. In addition, the Potency was 49 µM (active) in assay [3], 43.6 µM (active) in assay [5], 43.6 µM (active) in assay [6] and 43.6 µM (active) in assay [9].

On to `Cc1ccc(N)cc1O`, for which the Potency result in assay [18], in [4], in assay [7], in assay [8], in assay [11] and in assay [17] was “inactive” each time. The Potency result in assay [14] and in [15] was “inactive” throughout. Besides, the Potency in assay [19] is 61.1 µM (active).

In the case of `CCCCCCOc1ccc(O)cc1`, the figures for the Potency in assay [1], in assay [16] and in assay [17] were 0.0776 µM (active), 19.5 µM (active) and 0.0617 µM (active), respectively. In addition, the Potency entry in assay [7], in assay [10], in assay [13] and in assay [14] was “inactive” in each case.

With `Cc1nc(Nc2ncc(C(=O)Nc3c(C)cccc3Cl)s2)cc(N2CCN(CCO)CC2)n1`, the Potency result in assay [18], in assay [2], in assay [16], in assay [8], in assay [10] and in [13] was “inactive” each time. For the same compound, the Potency entry in assay [15] was “inactive”. In addition, the Potency in assay [5] is 26.8 µM (active); in [6], 26.8 µM (active); in [7], 26.8 µM (active); in assay [9], 26.8 µM (active); in assay [12], 30.1 µM (active); in assay [14], 23.9 µM (active).

With `C[C@]12CC[C@H]3C(=CCc4cc(O)ccc43)[C@@H]1CCC2=O`, the Potency in assay [1] and in assay [12] was 43.6 µM (active) in each case. Besides, the Potency result in assay [2], in [3], in [4], in assay [5], in assay [7] and in assay [16] was “inactive” in each case. Besides, the Potency entry in assay [10], in [17], in [13], in assay [14] and in [15] was “inactive” each time.

For `CC(=O)c1ccccc1N`, the Potency entry in assay [18], in [3], in [4], in assay [5], in [6] and in [7] was “inactive” each time. The Potency result in assay [16], in assay [9], in assay [10], in [11], in assay [14] and in assay [15] was “inactive” in each case. The Potency result in [19] was “inactive”.
